# According to PubChem BioAssay (NCI):
# The panel holds about 79,000 compounds, 15% with a hit somewhere; the sample as a whole holds those more often. Values without a mark were called inactive. Active and inactive are the calls of the source. Rule as the data show it: active = growth inhibition above about 70%; inactive = the rest.
# Experiments:
# [1] = NCI Yeast Anticancer Drug Screen. Data for the rad52 strain (AID 147);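 also: 0% = growth of vehicle-treated control cultures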; conditions: S. cerevisiae rad52 mutant growth inhibition, active compounds read high
# Procedure, shortened: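 Yeast strain carrying a DNA damage repair alteration was exposed to test compounds. Growth inhibition was measured relative to vehicle-treated controls.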
# [2] = NCI Yeast Anticancer Drug Screen. Data for the wt1 strain (AID 149);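 also: 0% = growth of vehicle-treated wt1 cultures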; conditions: S. cerevisiae wt1 strain (SPY 50644) growth inhibition, active compounds read high
# Procedure, shortened: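 Each compound is tested on wt1 yeast and the loss of growth versus vehicle gives the inhibition value.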
# [3] = NCI Yeast Anticancer Drug Screen. Data for the rad50EPP+ strain (AID 151);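 also: 0% = growth of vehicle-treated control cultures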; conditions: S. cerevisiae rad50 mutant strain, active compounds read high
# Procedure, shortened: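 Yeast strain carrying rad50 alteration (rad50EPP+) exposed to compounds; growth inhibition measured relative to vehicle-treated controls.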
# [4] = NCI Yeast Anticancer Drug Screen. Data for the rad50 strain (AID 155);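 also: 0% = growth of vehicle-only cultures of the same strain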; conditions: S. cerevisiae rad50 strain growth inhibition, active compounds read high
# Procedure, shortened: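 Vehicle-treated cultures provide the reference for the growth inhibition reported for compound-exposed, repair-deficient yeast.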
# [5] = NCI Yeast Anticancer Drug Screen. Data for the mec2-1 strain (AID 157); conditions: S. cerevisiae mec2-1 strain, active compounds read high
# Procedure, shortened: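 mec2-1 yeast strain, carrying an alteration in DNA damage repair or cell cycle control, was exposed to compounds; growth inhibition was measured relative to vehicle-treated controls.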
# [6] = NCI Yeast Anticancer Drug Screen. Data for the rad14 strain (AID 159);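 also: 0% = growth of vehicle-treated control cultures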; conditions: S. cerevisiae rad14 strain growth inhibition, active compounds read high
# Procedure, shortened: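 Inhibition of growth is reported for a repair-deficient yeast mutant following compound treatment, calculated relative to cultures that received vehicle.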
# [7] = NCI Yeast Anticancer Drug Screen. Data for the sgs1 mgt1 strain (AID 161);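 also: 0% = growth of cultures given vehicle only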; conditions: S. cerevisiae sgs1 mgt1 strain, active compounds read high
# Procedure, shortened: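 Growth of a repair-deficient yeast mutant was monitored after compound treatment and expressed as inhibition relative to vehicle-treated cultures.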
# [8] = NCI Yeast Anticancer Drug Screen. Data for the CLN2oe strain (AID 163);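 also: 0% = growth of vehicle-only control cultures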; conditions: S. cerevisiae CLN2oe strain, active compounds read high
# Procedure, shortened: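 Yeast cells carrying a defined cell-cycle control alteration were exposed to test compounds. Growth inhibition was scored against vehicle-treated control cultures.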
# [9] = NCI Yeast Anticancer Drug Screen. Data for the cln2 rad14 strain (AID 165);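 also: 0% = growth equal to vehicle treated cultures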; conditions: S. cerevisiae cln2 rad14 strain, active compounds read high
# Procedure, shortened: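 Yeast carrying cln2 and rad14 alterations (cell cycle control and DNA damage repair) were exposed to compounds. Growth inhibition was measured against vehicle-treated controls.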
# [10] = NCI Yeast Anticancer Drug Screen. Data for the bub3 strain (AID 167); conditions: S. cerevisiae bub3 mutant strain, active compounds read high
# Procedure, shortened: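 Mutant yeast screening strain plus compound; vehicle-treated cultures serve as the 0% inhibition reference.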
# [11] = NCI Yeast Anticancer Drug Screen. Data for the wt2 strain (AID 169); conditions: S. cerevisiae wt2 strain growth inhibition, active compounds read high
# Procedure, shortened: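 Yeast cells were exposed to test compounds, and growth inhibition was measured relative to vehicle-treated controls.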
# [12] = NCI Yeast Anticancer Drug Screen. Data for the mlh1 strain (AID 171);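 also: 0% = growth of vehicle-treated control cultures of the same strain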; conditions: S. cerevisiae mlh1 strain growth inhibition, active compounds read high
# Procedure, shortened: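 Yeast carrying a defined genetic alteration in DNA damage repair or cell cycle control were exposed to test compounds. Growth inhibition was measured relative to vehicle-treated controls.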
# [13] = NCI Yeast Anticancer Drug Screen. Data for the mlh1 rad18 strain (AID 175); conditions: S. cerevisiae mlh1 rad18 strain growth inhibition, active compounds read high
# Procedure, shortened: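 Growth inhibition of the yeast strain was measured after compound exposure and expressed relative to vehicle-treated controls. The strain carries defined defects in DNA damage repair.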
# [14] = NCI Yeast Anticancer Drug Screen. Data for the rad18 strain (AID 177); conditions: S. cerevisiae rad18 mutant growth inhibition, active compounds read high
# Procedure, shortened: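 Yeast carrying a defined DNA damage repair alteration were exposed to compounds. Growth inhibition was expressed relative to vehicle-treated controls.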
# [15] = NCI Yeast Anticancer Drug Screen. Data for the sgs1 strain (AID 173);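 also: 0% = growth of vehicle-only control cultures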; conditions: S. cerevisiae sgs1 mutant, active compounds read high
# Procedure, shortened: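 Yeast mutant strains carrying defined defects in DNA damage repair or cell cycle control were exposed to test compounds. Growth inhibition was scored against vehicle-treated controls.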
# [16] = at 5.0 µM (retest, dose inferred, filed as 0.5)
# [17] = at 50.0 µM (retest, dose inferred, filed as 5.0)
structure (smiles),measurement,setting,value
COc1ccc(CCN2C(=O)C=CC2=O)cc1OC,growth inhibition,[1]; at 1.2 µM,13%
same,growth inhibition,[1]; at 3.7 µM,37%
same,growth inhibition,[1]; at 11.0 µM,79% (active)
same,growth inhibition,[1]; at 33.0 µM,99% (active)
same,growth inhibition,[1]; at 100.0 µM,99% (active)
same,growth inhibition,[2]; at 1.2 µM,-1%
same,growth inhibition,[2]; at 3.7 µM,7%
same,growth inhibition,[2]; at 11.0 µM,62%
same,growth inhibition,[2]; at 33.0 µM,99% (active)
same,growth inhibition,[2]; at 100.0 µM,99% (active)
same,growth inhibition,[3]; at 1.2 µM,7%
same,growth inhibition,[3]; at 3.7 µM,50%
same,growth inhibition,[3]; at 11.0 µM,82% (active)
same,growth inhibition,[3]; at 33.0 µM,96% (active)
same,growth inhibition,[3]; at 100.0 µM,98% (active)
same,growth inhibition,[4]; at 1.2 µM,4%
same,growth inhibition,[4]; at 3.7 µM,18%
same,growth inhibition,[4]; [16],27%
same,growth inhibition,[4]; at 11.0 µM,67%
same,growth inhibition,[4]; at 33.0 µM,98% (active)
same,growth inhibition,[4]; [17],51%
same,growth inhibition,[4]; at 50.0 µM,83.2% (active)
same,growth inhibition,[4]; at 100.0 µM,98% (active)
same,growth inhibition,[5]; at 1.2 µM,5%
same,growth inhibition,[5]; at 3.7 µM,38%
same,growth inhibition,[5]; [16],43%
same,growth inhibition,[5]; at 11.0 µM,79% (active)
same,growth inhibition,[5]; at 33.0 µM,100% (active)
same,growth inhibition,[5]; [17],42%
same,growth inhibition,[5]; at 50.0 µM,92.3% (active)
same,growth inhibition,[5]; at 100.0 µM,100% (active)
same,growth inhibition,[6]; at 1.2 µM,-10%
same,growth inhibition,[6]; at 3.7 µM,3%
same,growth inhibition,[6]; at 11.0 µM,63%
same,growth inhibition,[6]; at 33.0 µM,99% (active)
same,growth inhibition,[6]; at 100.0 µM,99% (active)
same,growth inhibition,[7]; [16],74% (active)
same,growth inhibition,[7]; [17],98% (active)
same,growth inhibition,[8]; at 1.2 µM,17%
same,growth inhibition,[8]; at 3.7 µM,33%
same,growth inhibition,[8]; at 11.0 µM,81% (active)
same,growth inhibition,[8]; at 33.0 µM,99% (active)
same,growth inhibition,[8]; at 100.0 µM,99% (active)
same,growth inhibition,[9]; [16],78% (active)
same,growth inhibition,[9]; [17],99% (active)
same,growth inhibition,[10]; at 1.2 µM,15%
same,growth inhibition,[10]; at 3.7 µM,43%
same,growth inhibition,[10]; [16],97% (active)
same,growth inhibition,[10]; at 11.0 µM,88% (active)
same,growth inhibition,[10]; at 33.0 µM,99% (active)
same,growth inhibition,[10]; [17],97% (active)
same,growth inhibition,[10]; at 100.0 µM,99% (active)
same,growth inhibition,[11]; at 1.2 µM,-21%
same,growth inhibition,[11]; at 3.7 µM,5%
same,growth inhibition,[11]; at 11.0 µM,48%
same,growth inhibition,[11]; at 33.0 µM,99% (active)
same,growth inhibition,[11]; at 100.0 µM,99% (active)
same,growth inhibition,[12]; at 1.2 µM,-19%
same,growth inhibition,[12]; at 3.7 µM,4%
same,growth inhibition,[12]; at 11.0 µM,53%
same,growth inhibition,[12]; at 33.0 µM,99% (active)
same,growth inhibition,[12]; at 100.0 µM,98% (active)
same,growth inhibition,[13]; [16],23%
same,growth inhibition,[13]; [17],44%
same,growth inhibition,[13]; at 50.0 µM,84.4% (active)
same,growth inhibition,[14]; at 1.2 µM,-2%
same,growth inhibition,[14]; at 3.7 µM,15%
same,growth inhibition,[14]; at 11.0 µM,64%
same,growth inhibition,[14]; at 33.0 µM,98% (active)
same,growth inhibition,[14]; at 100.0 µM,98% (active)
Cc1ccc(P(c2ccc(C)cc2)c2ccc(C)cc2)cc1,growth inhibition,[1]; at 1.2 µM,-11%
same,growth inhibition,[1]; at 3.7 µM,-12%
same,growth inhibition,[1]; at 11.0 µM,1%
same,growth inhibition,[1]; at 33.0 µM,11%
same,growth inhibition,[1]; at 100.0 µM,23%
same,growth inhibition,[2]; at 1.2 µM,-25%
same,growth inhibition,[2]; at 3.7 µM,-12%
same,growth inhibition,[2]; at 11.0 µM,-5%
same,growth inhibition,[2]; at 33.0 µM,1%
same,growth inhibition,[2]; at 100.0 µM,7%
same,growth inhibition,[3]; at 1.2 µM,-7%
same,growth inhibition,[3]; at 3.7 µM,-10%
same,growth inhibition,[3]; at 11.0 µM,-12%
same,growth inhibition,[3]; at 33.0 µM,-23%
same,growth inhibition,[3]; at 100.0 µM,-34%
same,growth inhibition,[6]; at 1.2 µM,-34%
same,growth inhibition,[6]; at 3.7 µM,-41%
same,growth inhibition,[6]; at 11.0 µM,-40%
same,growth inhibition,[6]; at 33.0 µM,-31%
same,growth inhibition,[6]; at 100.0 µM,-31%
same,growth inhibition,[8]; at 1.2 µM,8%
same,growth inhibition,[8]; at 3.7 µM,4%
same,growth inhibition,[8]; at 11.0 µM,4%
same,growth inhibition,[8]; at 33.0 µM,10%
same,growth inhibition,[8]; at 100.0 µM,18%
same,growth inhibition,[11]; at 1.2 µM,-17%
same,growth inhibition,[11]; at 3.7 µM,-15%
same,growth inhibition,[11]; at 11.0 µM,-15%
same,growth inhibition,[11]; at 33.0 µM,5%
same,growth inhibition,[11]; at 100.0 µM,13%
same,growth inhibition,[12]; at 1.2 µM,-30%
same,growth inhibition,[12]; at 3.7 µM,-36%
same,growth inhibition,[12]; at 11.0 µM,-16%
same,growth inhibition,[12]; at 33.0 µM,-6%
same,growth inhibition,[12]; at 100.0 µM,13%
same,growth inhibition,[15]; at 1.2 µM,-27%
same,growth inhibition,[15]; at 3.7 µM,-27%
same,growth inhibition,[15]; at 11.0 µM,4%
same,growth inhibition,[15]; at 33.0 µM,18%
same,growth inhibition,[15]; at 100.0 µM,39%
same,growth inhibition,[14]; at 1.2 µM,-1%
same,growth inhibition,[14]; at 3.7 µM,-4%
same,growth inhibition,[14]; at 11.0 µM,9%
same,growth inhibition,[14]; at 33.0 µM,28%
same,growth inhibition,[14]; at 100.0 µM,34%
CN(C)/N=N/c1nc[nH]c1C(N)=O,growth inhibition,[1]; at 1.2 µM,-2%
same,growth inhibition,[1]; at 3.7 µM,1%
same,growth inhibition,[1]; at 11.0 µM,8%
same,growth inhibition,[1]; at 33.0 µM,31%
same,growth inhibition,[1]; at 100.0 µM,95% (active)
same,growth inhibition,[2]; at 1.2 µM,0%
same,growth inhibition,[2]; at 3.7 µM,-1%
same,growth inhibition,[2]; at 11.0 µM,-3%
same,growth inhibition,[2]; at 33.0 µM,-1%
same,growth inhibition,[2]; at 100.0 µM,88% (active)
same,growth inhibition,[3]; at 1.2 µM,-3%
same,growth inhibition,[3]; at 3.7 µM,-2%
same,growth inhibition,[3]; at 11.0 µM,0%
same,growth inhibition,[3]; at 33.0 µM,8%
same,growth inhibition,[3]; at 100.0 µM,32%
same,growth inhibition,[5]; at 1.2 µM,0%
same,growth inhibition,[5]; at 3.7 µM,0%
same,growth inhibition,[5]; at 11.0 µM,1%
same,growth inhibition,[5]; at 33.0 µM,5%
same,growth inhibition,[5]; at 100.0 µM,98% (active)
same,growth inhibition,[6]; at 1.2 µM,-2%
same,growth inhibition,[6]; at 3.7 µM,-2%
same,growth inhibition,[6]; at 11.0 µM,0%
same,growth inhibition,[6]; at 33.0 µM,-1%
same,growth inhibition,[6]; at 100.0 µM,98% (active)
same,growth inhibition,[8]; at 1.2 µM,1%
same,growth inhibition,[8]; at 3.7 µM,2%
same,growth inhibition,[8]; at 11.0 µM,0%
same,growth inhibition,[8]; at 33.0 µM,0%
same,growth inhibition,[8]; at 100.0 µM,99% (active)
same,growth inhibition,[10]; at 1.2 µM,2%
same,growth inhibition,[10]; at 3.7 µM,1%
same,growth inhibition,[10]; at 11.0 µM,-2%
same,growth inhibition,[10]; at 33.0 µM,46%
same,growth inhibition,[10]; at 100.0 µM,96% (active)
same,growth inhibition,[11]; at 1.2 µM,-5%
same,growth inhibition,[11]; at 3.7 µM,-1%
same,growth inhibition,[11]; at 11.0 µM,-2%
same,growth inhibition,[11]; at 33.0 µM,-2%
same,growth inhibition,[11]; at 100.0 µM,98% (active)
same,growth inhibition,[12]; at 1.2 µM,-2%
same,growth inhibition,[12]; at 3.7 µM,-2%
same,growth inhibition,[12]; at 11.0 µM,0%
same,growth inhibition,[12]; at 33.0 µM,0%
same,growth inhibition,[12]; at 100.0 µM,97% (active)
same,growth inhibition,[14]; at 1.2 µM,-3%
same,growth inhibition,[14]; at 3.7 µM,0%
same,growth inhibition,[14]; at 11.0 µM,8%
same,growth inhibition,[14]; at 33.0 µM,42%
same,growth inhibition,[14]; at 100.0 µM,98% (active)
